# Assay results reported in PubChem BioAssay (Tox21).
# Inconclusive results are not listed. Unmarked numbers belong to inactive results. Active and inactive are the calls of the source. Calls follow the shape of the full dose curve.
# Target: Beta-2 adrenergic receptor (Homo sapiens) (UniProt P07550)
# Test: Adrenergic beta2 receptor (ADRB2) small molecule agonists, cell-based qHTS assay (AID 1963593)
# Details: CHO-ADRB2 cells, cAMP HTRF, 30 min; series mostly up to 92.4 µM; activation: at the top concentration
# Text: National Center for Advancing Translational Sciences [NCATS]
# Division of Preclinical Innovation [DPI]
# U.S. Environmental Protection Agency [EPA]
# National Institutes of Environmental Health Sciences [NIEHS]
# National Toxicology Program [NTP]
# U.S. Food and Drug Administration [FDA]
# Beta adrenergic receptors (Beta-ARs) belong to the G-protein coupled receptor (GPCR) superfamily, includes three subtypes - beta1, beta2, and beta3. Beta1-AR is the predominant receptor subtype expressed in the heart, and beta2-AR is expressed in the kidney, lung, blood vessel and in the heart, and beta3 is found in the adipocytes. Beta1 and 2 ARs couple to Gs protein and elevate cyclic adenosine mono phosphate (cAMP), which activates protein kinase A and leads to the downstream signaling responsible for the physiological actions. Beta-AR agonists or antagonists are the most prescribed therapeutic agents for heart failure and asthma, and these were one of the first target receptors for the rational drug design. Tox21 10K compound library was screened using the cAMP-Gs dynamic assay (Cisbio Bioassays, Shelton, CT) to identify agonists/antagonists of the Gs-coupled human adrenergic, beta2 receptor (ADRB2) in the CHO-ADRB2 cell line (Codex BioSolutions, Inc. Gaithersburg, MD), which stably over-expresses ADRB2. The principle of cAMP-Gs dynamic assay is based on HTRF technology, which facilitates the fluorescence resonance energy transfer (FRET) between donor Europium cryptate and acceptor d2-labeled cAMP. The cAMP generated within cells competes with the red acceptor, d2-labled cAMP, for binding to the monoclonal anti-cAMP-cryptate (Europium donor). An increase in intracellular cAMP leads to the disruption of FRET signal, and the signal is inversely proportional to the cAMP concentration. Isoproterenol HCl (Sigma-Aldrich, St. Louis, MO) was used as a positive control in the screening.
# Tox21 Assay Protocol Summary:
# CHO-ADRB2 cells were dispensed at 1,000/well in 4uL assay medium into white/solid 1536-well plates (Greiner Bio-One North America Inc., Monroe, NC) using a Multidrop Combi dispenser (ThermoFisher Scientific, Waltham, MA). The assay plates were incubated at 37C and 5% CO2 for an overnight (18-20hr). Then positive control and test compounds dissolved in DMSO were transferred to the assay plates at 23nL using a Pintool station (Wako, San Diego, CA). Following the compound and positive control transfer, 1uL stimulation mix containing 100uM IBMX and 25uM Ro-20-1724 was added to each well of the assay plates using BioRAPTR Flying Reagent Dispenser (FRD, Beckman Coulter, Brea, CA). The assay plates were incubated at room temperature for 0.5hr. Then 2.5ul each d2-labled cAMP and anti-cAMP-cryptate solutions were added separately to each well of the assay plates using an FRD and the assay plates were incubated at room temperature for 1hr.
# % is scaled to controls: 0 for no effect and ±100 for the full control effect.
# Beta-2 adrenergic receptor (Homo sapiens), sequence (P07550 whole entry, looked up): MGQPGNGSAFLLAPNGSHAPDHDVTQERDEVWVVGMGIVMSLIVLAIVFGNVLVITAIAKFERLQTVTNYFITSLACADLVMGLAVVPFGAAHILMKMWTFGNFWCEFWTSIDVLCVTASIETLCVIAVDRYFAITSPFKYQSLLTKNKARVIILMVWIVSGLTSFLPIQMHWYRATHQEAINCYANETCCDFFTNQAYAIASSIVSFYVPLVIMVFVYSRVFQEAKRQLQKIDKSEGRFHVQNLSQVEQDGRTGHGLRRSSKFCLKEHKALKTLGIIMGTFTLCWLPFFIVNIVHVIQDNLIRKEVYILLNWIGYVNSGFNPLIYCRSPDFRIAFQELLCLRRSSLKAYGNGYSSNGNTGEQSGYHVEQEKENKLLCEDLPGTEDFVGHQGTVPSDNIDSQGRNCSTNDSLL
Compound,activation,Potency
CN1CCCC1,7.88%,–
O=c1[nH]c(=O)c2ccccc2o1,-16.2% [at 42.5 µM],–
NC(=O)C1CO1 (stereo not given),5.02%,–
[O]=[Zr],23.4%,–
Nc1cccc2c1CN(C1CCC(=O)NC1=O)C2=O (stereo not given),-0.627% [at 42.5 µM],–
CCCOC(C)=O,16.5%,–
COc1cc(C(=O)N2CCOCC2)cc(OC)c1OC,17.9% [at 42.5 µM],–
OC[C@H]1O[C@@H]2O[C@H]3[C@H](O)[C@@H](O)[C@@H](O[C@H]4[C@H](O)[C@@H](O)[C@@H](O[C@H]5[C@H](O)[C@@H](O)[C@@H](O[C@H]6[C@H](O)[C@@H](O)[C@@H](O[C@H]7[C@H](O)[C@@H](O)[C@@H](O[C@H]8[C@H](O)[C@@H](O)[C@@H](O[C@H]1[C@H](O)[C@H]2O)O[C@@H]8CO)O[C@@H]7CO)O[C@@H]6CO)O[C@@H]5CO)O[C@@H]4CO)O[C@@H]3CO,–,inactive
CCCCCCOC(=O)CC,8.55%,–
CC1=CCC(O)(C(C)C)CC1 (stereo not given),-12.3%,–
CCC(C)=O,-6.06%,–
CC(C)CCOCCC(C)C,-4.87%,–
COc1ccc(C)cc1,-5.12%,–
CCCCOC(=O)CCCCCCCC(=O)OCCCC,-11.7%,–
Cc1ccc(C(=O)c2cc(O)c(O)c([N+](=O)[O-])c2)cc1,1.89% [at 42.5 µM],–
CC(C)[C@H]1CC[C@@H](C)CC1=O,3.28%,–
CSc1ccc(C(=O)c2[nH]c(=O)[nH]c2C)cc1,-6.81% [at 42.5 µM],–
C1=CCC2CC=CC2C1 (stereo not given),7.14%,–
O=C(O)/C=C/c1ccc(Cn2ccnc2)cc1,14.4% [at 42.5 µM],–
CCCSc1ccc2nc(NC(=O)OC)[nH]c2c1,8.32% [at 42.5 µM],–

Compound,activation,Potency
CC(C)N=C(N)/N=C(\N)Nc1ccc(Cl)cc1,2.25% [at 42.5 µM],–
O=C(c1ccc(Cl)cc1)c1ccc(Cl)cc1,-19.4%,–
O=Cc1ccc(Cl)c(Cl)c1,22.4%,–
Cc1cc(OCCOCC[N+](C)(C)Cc2ccccc2)ccc1C(C)(C)CC(C)(C)C,-16.3% [at 42.5 µM],–
CC(CO)c1ccccc1 (stereo not given),8.51%,–
Oc1cc(O)c2c(c1)O[C@H](c1ccc(O)c(O)c1)[C@H](O)C2,-3.66% [at 42.5 µM],–
Nc1c(NC/C=C\COc2cc(CN3CCCCC3)ccn2)c(=O)c1=O,-3.93% [at 19 µM],–
C(/C=C/C=C/Nc1ccccc1)=Nc1ccccc1,0.836%,–
COc1cc(C(=O)N2CCCCCCC2)cc(OC)c1OC,4.34% [at 42.5 µM],–
COC(=O)c1cc(Cl)c(NC(C)=O)cc1OC,-8.52% [at 42.5 µM],–
O=S(=O)(O)CCS,–,inactive
CC(C)(CC(=O)O)C(=O)O,-10.5%,–
CCCCCOC(C)=O,10.5%,–
CC(C)=O,23.4%,–
Nc1ccc(Cl)c(N)c1,-23.4%,–
CCC(=O)c1ccc(O)cc1,28% [at 42.5 µM],–
OCCN1CCN(CCCN2c3ccccc3C=Cc3ccccc32)CC1,-39.1% [at 42.5 µM],–
CC[C@@H]1C[C@H](N(Cc2cc(C(F)(F)F)cc(C(F)(F)F)c2)C(C)=O)c2cc(C(F)(F)F)ccc2N1C(=O)OC(C)C,1.53%,–
CCCCCC(=O)CC,3.43%,–
O=S(=O)(O)c1ccc2c(N=Nc3ccc(S(=O)(=O)O)c4ccccc34)c(O)c(S(=O)(=O)O)cc2c1,-0.404% [at 8.39 µM],–
